# Bioassay records: PubChem BioAssay, National Center for Advancing Translational Sciences (NCATS)
# SW480 rerep = A quantitative high throughput screen for small molecules that induce DNA re-replication in SW480 colon adenocarcinoma cells. SW480 DNA re-replication, Hoechst DNA content imaging, 48 h. hit rate 1.8% among 340,000. Potency, µM (highest dose often 46.1 µM), for inactives: at the highest dose re-replication activation, hits mostly activators; also: % of control where 0% means no effect; nearly all actives have a fitted effect of over 55% in size
#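 Compounds, transferred as 23 nL by pin tool, were incubated with cells for 48 hr; DNA content per nucleus was then quantified by Hoechst staining and fluorescence plate imaging.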
# ALOX12 inh = Primary qHTS assay for inhibitors of human arachidonate 12S-lipoxygenase (ALOX12): Round 2 | Polyunsaturated fatty acid lipoxygenase ALOX12 (Homo sapiens), P18054 | purified 12hLO, xylenol orange hydroperoxide absorbance | Potency, µM (highest dose often 108 µM), for the others: top-dose activity change, negative = inhibition, most hits filed as inhibitors | hit rate 1.1% among 580,000; also: % is scaled to controls: 0 for no effect and ±100 for the full control effect
# Target sequence (P18054 whole entry, looked up): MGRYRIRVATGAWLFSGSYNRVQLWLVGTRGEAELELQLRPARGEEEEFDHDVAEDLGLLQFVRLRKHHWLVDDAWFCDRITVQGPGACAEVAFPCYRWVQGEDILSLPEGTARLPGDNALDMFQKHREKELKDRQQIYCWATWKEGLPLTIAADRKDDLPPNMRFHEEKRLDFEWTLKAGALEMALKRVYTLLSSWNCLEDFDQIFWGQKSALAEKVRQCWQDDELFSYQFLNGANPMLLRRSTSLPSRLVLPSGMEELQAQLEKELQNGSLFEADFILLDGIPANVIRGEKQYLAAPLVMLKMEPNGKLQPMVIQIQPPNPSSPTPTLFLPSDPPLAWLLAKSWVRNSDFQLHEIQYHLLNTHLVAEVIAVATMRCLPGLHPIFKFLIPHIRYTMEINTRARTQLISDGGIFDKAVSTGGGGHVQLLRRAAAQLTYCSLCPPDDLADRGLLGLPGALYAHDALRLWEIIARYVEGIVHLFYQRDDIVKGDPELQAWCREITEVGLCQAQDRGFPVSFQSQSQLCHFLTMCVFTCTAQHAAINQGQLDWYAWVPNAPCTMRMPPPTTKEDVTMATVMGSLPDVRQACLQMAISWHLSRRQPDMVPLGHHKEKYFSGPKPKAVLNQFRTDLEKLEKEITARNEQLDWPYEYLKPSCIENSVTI
#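 Purified human 12hLO (150 nM final) in 25 mM Hepes, 0.01% Triton X-100, pH 7.0 was preincubated 15 min at room temperature with compound. Then 40 uM arachidonic acid was added, 30 min. Hydroperoxide was read by Fe-XO absorbance ratio 573/405 nm.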
# KB-3-1 tox = qHTS assay for MDR1-selective chemotherapeutics: Primary screen using the parental adenocarcinoma cell KB-3-1; KB-3-1 viability, CellTiter-Glo ATP luminescence, 72 h; Potency, µM (top dose mostly 46.1 µM), hits mostly cytotoxic; hit rate 1.4% among 400,000; AID 1347075, 2019; also: % is scaled to controls: 0 for no effect and ±100 for the full control effect; nearly all actives have a fitted effect of over 60% in size
#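 Here the drug-naive KB-3-1 line serves as comparator for MDR sub-line selectivity; cells received compound titrations, 72 h at 37 °C, then CellTiter-Glo readout.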
# KB-V1 MDR tox = qHTS assay for MDR1-selective chemotherapeutics: Primary screen using the drug-selected MDR subline cells KB-V1 | KB-V1 MDR cells viability, CellTiter-Glo, 72 h | Potency, µM (highest dose often 46.1 µM), usual class: cytotoxic | hit rate 3.4% among 400,000; also: % is scaled to controls: 0 for no effect and ±100 for the full control effect; nearly all actives have a fitted effect of over 60% in size
#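 Luminescent ATP read-out (CellTiter-Glo, 10 min) measures survival of drug-selected KB-V1 MDR cells after 72 h, 37 degrees C compound exposure. Medium: phenol-red-free DMEM, 10% FBS. Values from fitted concentration-response curves.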
# PINK1 modulator = A Quantitative High throughput Screen to Identify Chemical Modulators of PINK1 Expression | hit rate 0.2% among 410,000 | PINK1 immunofluorescence, high-content cytometry, 24 h | Potency, µM (highest dose often 76.6 µM), without a hit: at the top dose activation (PINK1 increase), hits mostly activators; active = well fitted activation curve with a large enough effect; inconclusive = small, poorly fitted or top-dose-only effect; cell line not stated here; also: % of control where 0% means no effect; nearly all actives have a fitted effect of over 65% in size
#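 Decision-based qHTS: stable cells, 24 h exposure to five compound concentrations, CCCP as control. Fixed cells stained for PINK1 plus nuclear, mitochondrial and cell markers, cytometer read.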
# MCF10A rerep = A quantitative high throughput screen for small molecules that induce DNA re-replication in MCF 10a normal breast cells; MCF 10A DNA re-replication, Hoechst nuclear intensity, 48 h; Potency, µM (titrated, usually from 46.1 µM), for the others: at the highest dose activity, positive = re-replication, most hits filed as activators; hit rate 2.9% among 350,000; also: % of control where 0% means no effect; nearly all actives have a fitted effect of over 50% in size
# * marks the source's active call; other numbers are inactive results; i = inactive; ? = inconclusive; / = no result shown; [ ] = remark or other dose. This is a sample that favours compounds with a hit; in the whole collection about 5.8% have one here. Unless noted, calls follow the shape of the dose curve; as a rule, active = well fitted curve in the direction sought with a large enough effect; inconclusive = small, poorly fitted or top-dose-only effect, or another doubt; inactive = no such curve, though single readings can be large; an effect the other way counts as inactive or inconclusive. Potency is read from the fitted curve at half-maximal effect.
SMILES,SW480 rerep,ALOX12 inh,KB-3-1 tox,KB-V1 MDR tox,PINK1 modulator,MCF10A rerep
Cc1cc(OCC(=O)NC(C)C)c2c(C)c(C)c(=O)oc2c1,/,4%,/,/,/,/
COc1ccc(C2C(C(=O)OCC3CCCO3)=C(C)NC3=C2C(=O)CC(c2ccco2)C3)cc1O (configuration not stated),1%,8.9µM*,i,i,1%,0%
Cc1ccc(-c2cc(-c3ccco3)c3c(N)c(C(=O)NN)oc3n2)cc1,21µM*,116%,?,i,2%,7.3µM*
COc1cc(C2CC(c3c(C)cc(C)[nH]c3=O)=NN2c2ccccc2F)cc(OC)c1OC (configuration not stated),?,0%,i,i,3%,23µM*
Clc1ccc(-c2nc(NCCN3CCOCC3)c3ccccc3n2)cc1,?,?,i,4.1µM*,0%[38.3 µM],?
CSc1ccc(/C=C(\C#N)C(=O)NC2CCCCC2C)cc1 (configuration not stated),?,-2%,?,16µM*,-3%,18µM*
COC(=O)C1=C(N)N(c2ccccc2F)C2=C(C(=O)CC(C)(C)C2)C1c1ccc(OC)c(OC)c1 (configuration not stated),?,5%,?,4.6µM*,-1%,5%
O=C(COC(=O)c1ccccc1[N+](=O)[O-])NCCCc1ccccc1,-15%,0%,i,i,0%,18µM*
COc1ccc(-c2ccc3ncc(Nc4ccc(C(N)=O)cc4)n3n2)cc1OC,/,20%[176 µM],/,/,/,/
COc1ccccc1C(=O)Nc1ccc(N2CCN(Cc3ccccc3)CC2)cc1,-1%,6%,i,i,0%,-2%
CC(C)NC(=O)c1sc2nc3c(c(-c4cccs4)c2c1N)CN(C)CC3,-2%,-22%,i,i,0%,3%
Cc1cc(C)c(NC(=O)CN2C(=O)C3(SCC(=O)N3c3ccc(F)cc3)c3ccccc32)c(C)c1 (configuration not stated),/,-14%,i,15µM*,-3%,/
Cc1nccn1CCN(C)c1ccc(-c2nc(COc3ccccc3)no2)cn1,/,168%,/,/,/,/
CCOc1ccc(N(C)S(=O)(=O)c2cc(-c3cc(C)no3)ccc2C)cc1,21µM*,-9%,?,?,1%,?
CC(=O)OC(COC1CC2CCC1(C)C2(C)C)C[N+]1(C)CCCCC1 (configuration not stated),/,13µM*,/,/,/,/
CCOc1ccc(/C=C/C2=CC(C)(C)NC(=S)N2)cc1,5%,40µM*,i,?,0%,?
CN(C)c1ccc(/C=C2\CCC/C(=C\c3ccccc3)C2=O)cc1,15%,-21%,i,18µM*,11%,18µM*
COc1cccc(C(=O)Cn2c(NCCO)nc3ccccc32)c1,-2%[9.22 µM],7%,i,i,-1%,-5%
CC(C)(C)c1ccc(SC2=C[C@@]3(O)CC[C@@H](O)[C@@](Sc4ccc(C(C)(C)C)cc4)(C2=O)[C@H]3O)cc1,/,?,?,13µM*,?,/
CCOC(=O)c1ccc2c(c1)nc(SCC(=O)c1ccco1)n2CC,-5%,?,i,i,-1%,11%
N#CCSc1nc(Nc2ccc3c(c2)OCO3)c2ccccc2n1,1%,0%,i,15µM*,1%[38.3 µM],?
COc1ccc(CN2C(=O)C(C)Nc3ncnc(N4CCN(c5ccccn5)CC4)c32)cc1 (configuration not stated),2%,-8%,i,i,8%,2%
COc1ccc(/C=C2\CCC(C3CCCC3)C2=O)cc1Cn1cccn1 (configuration not stated),29%,-19%,i,23µM*,-1%,54%
COc1ccc(OCCCC(=O)Nc2nc(-c3ccccn3)cs2)cc1,4%,-11%,?,?,10%,4%
O=C(Cn1c(=O)c2c(ncn2Cc2ccccc2)n(Cc2ccccc2)c1=O)Nc1ccccc1F,/,-2%,/,/,/,/
SMILES,SW480 rerep,ALOX12 inh,KB-3-1 tox,KB-V1 MDR tox,PINK1 modulator,MCF10A rerep
Cc1ccc(NC(=O)CCc2c(C)c3ccc(C)cc3oc2=O)cc1,/,-28%,/,/,/,/
CCOC(=O)COc1ccc(Br)cc1/C=C\c1[nH]c(=O)[nH]c(=O)c1[N+](=O)[O-],?,-14%,i,i,-3%,8.2µM*
CCCCCCCN(C(=O)CCl)c1cccc(C)c1,2.1µM*,-24%,i,i,?,?
O=C(CNC(=O)c1cccs1)c1ccc(F)cc1,?,-2%,i,i,2%[38.3 µM],23µM*
Cc1ccc(CNC(=O)C(Cc2ccccc2)NS(=O)(=O)c2cccs2)cc1 (configuration not stated),13%,-2%,i,?,/,0%
CC(=O)c1cc(C#N)c(SCc2ccncc2)nc1C,0%,?,i,i,-1%,-1%
CCN1CCc2c(sc(NC(=O)c3ccc(S(=O)(=O)N(C)c4ccccc4)cc3)c2C(=O)NC)C1,?,/,i,i,1%,16µM*
Cc1ccc2[nH]cc(CCNC(=O)/C=C/c3cccc(F)c3)c2c1,/,-15%,/,/,/,/
CN1/C(=C/C=C(/C#N)C(N)=O)C(C)(C)c2ccccc21,6.3µM*,-30%,2.6µM*,?,4%,5µM*
Cc1cc(CNC(=O)c2cccc3c2C(=O)c2ccc(-c4ccc(F)cc4OCc4ccccc4)cc2S3(=O)=O)c(C(F)(F)F)o1,2%,45µM*,i,i,1%,?
CC(C)N(C(=O)[C@H]1C[C@H](CC(=O)NCCN2CCOCC2)C(=O)N2CCc3c([nH]c4cc(-c5ccco5)ccc34)[C@]12C)C(C)C,16µM*,-11%,i,i,16%,-38%
CCCC1=[N+](CC)CCn2c(C)ccc21,16%,20µM*,i,i,/,1%
O=C(NCCN1CCCCC1)c1ccc(Cn2c(SCc3ccccc3)nc3ccncc32)cc1,/,-18%,/,/,/,/
CSc1ccc(/C=C/C(=O)c2ccc(O)cc2)cc1,21%,?,?,?,0%,?
O=C(c1ccccc1)c1ccc(OCC(=O)N(Cc2nc3ccccc3c(=O)[nH]2)CC2CCCO2)cc1 (configuration not stated),/,2%,/,/,/,/
O=C1CN(C(=O)CCCc2c[nH]c3ccccc23)c2ccccc2N1,0%,0%,i,i,0%,16µM*
COCCNC(=O)c1ccc(-n2c(SCc3cc(F)ccc3F)nc3ccccc3c2=O)cc1,-3%,-11%,?,5.8µM*,3%,-1%
COc1ccc(OC)c(CCNC(=O)CS(=O)(=O)Cc2nc(-c3ccccc3Cl)oc2C)c1,-7%,3%,i,i,0%,12%
COC(=O)c1cc2c(=O)n3ccccc3nc2n(Cc2cccnc2)c1=N,?,/,i,i,-1%,?
CS/C(N)=N/N=C/c1cc(Br)cc(Br)c1O,?,8%,i,?,4%,?
Cc1ccncc1-c1c(C)nn2c1N(Cc1cccc(O)c1)CCC2,/,32µM*,/,/,/,/
